This passage reports outcome results from PubChem BioAssay.

Results with a measured potency or affinity are listed apart. Calls of active or inactive are those of the source. The limit is not given here; nearly all actives have IC50 up to about 0.91 µM.

Chain of Calcium-dependent protein kinase 4 (Plasmodium falciparum (isolate 3D7)) (Q8IBS5 whole entry, looked up): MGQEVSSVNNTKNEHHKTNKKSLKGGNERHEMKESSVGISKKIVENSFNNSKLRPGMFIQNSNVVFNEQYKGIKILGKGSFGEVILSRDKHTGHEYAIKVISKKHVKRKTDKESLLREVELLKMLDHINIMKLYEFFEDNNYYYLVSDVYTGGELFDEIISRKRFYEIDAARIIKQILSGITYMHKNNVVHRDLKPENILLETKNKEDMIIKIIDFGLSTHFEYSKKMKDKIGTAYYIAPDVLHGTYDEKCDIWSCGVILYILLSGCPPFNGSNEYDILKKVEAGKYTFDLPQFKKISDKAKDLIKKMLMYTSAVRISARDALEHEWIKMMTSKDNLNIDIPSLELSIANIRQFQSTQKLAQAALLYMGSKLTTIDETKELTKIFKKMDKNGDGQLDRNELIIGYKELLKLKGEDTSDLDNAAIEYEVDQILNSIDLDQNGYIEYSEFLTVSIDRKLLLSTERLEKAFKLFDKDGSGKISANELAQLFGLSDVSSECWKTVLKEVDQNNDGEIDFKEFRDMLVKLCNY

This assay has as its target Calcium-dependent protein kinase 4 (Plasmodium falciparum (isolate 3D7)) (UniProt Q8IBS5). The assay can be described thus: PfCDPK4 kinase inhibitors, biochemical, TCAMS library (AID 1159588). The conditions noted are these: recombinant PfCDPK4, Kinase-Glo ATP depletion luminescence.
Take `CC[C@@H]([C@@H](Cc1cc2ccccc2s1)C(=O)N[C@@H](CCCCNC(=O)OCc1ccccc1)C(=O)Nc1ccccn1)N(O)C=O`: the result was inactive.

In the case of `CC(C)(C)c1ccc(C(=O)N2CCC3(CC2)C(=O)N(CC(=O)NCC2CCCO2)CN3c2ccccc2)cc1` (stereo not given), the result was inactive.

In the case of `NC(=O)c1cccc(CNC(=O)NC[C@H]2CN(Cc3ccc(Cl)c(Cl)c3)CCO2)c1`, the result was inactive.

`Cc1cc(Nc2cccc(Cl)c2)nc2ccc(NC(=O)c3ccc(=O)[nH]c3)cc12`: the result was inactive.

In the case of `COc1ccc(NC(=O)Nc2ccc(-c3cccc(-c4nc5c(C)cccc5[nH]4)c3)cc2)cc1`, the outcome was inactive.

Consider `CN(C)CCN(Cc1ccccc1-c1ccc(CNCCc2ccccc2)cc1)C(=O)NC1CCCCC1`, for which the result was inactive.

Take `CN1CCC(N(Cc2ccc(-c3ccc(C(F)(F)F)cc3)nc2)C(=O)Cn2c(CCc3cccc(F)c3F)cc(=O)c3ccccc32)CC1`: the outcome was inactive.

Consider `CC(c1cccc(S(=O)(=O)NCc2cccc(C(F)(F)F)c2)c1)N1CCC(N2CCCCC2)CC1` (stereo not given), for which the result was inactive.

On to `CCCn1c(Sc2ccc(C#N)c([N+](=O)[O-])c2)nnc1-c1ccc(OC)cc1`, for which the outcome was inactive.

As to `CCOC(=O)C(C(C)=O)C(c1ccccc1)C(C(C)=O)C(=O)OCC` (stereo not given), the outcome was inactive.

Turning to `FC(F)(F)c1ccc2nc(-c3cccc(-c4ccc(CNCCc5ccncc5)cc4)c3)[nH]c2c1`, the result was inactive.

`CC(C)c1nc(N2CCN(C(=S)NCc3ccccc3)CC2)c(C#N)c2c1COC(C)(C)C2`: the outcome was inactive.

For `O=C(NCCc1ccc(Cl)c(Cl)c1)[C@@H]1CCCN1C(=O)c1ccc(O)c(-c2ccc(Cl)c(Cl)c2)c1`, the outcome was inactive.

As for `NCC1CCCN1Cc1cccc(-c2ccc(-c3nc4ccc(C(F)(F)F)cc4[nH]3)s2)c1` (stereo not given), the result was inactive.

For `CN(CCCNc1ccc(C(=O)Nc2ccc(C(F)(F)F)cc2)cc1[N+](=O)[O-])Cc1ccccc1`, the result was inactive.

For `Cc1ccc(-c2cc(C(=O)Nc3ccc(S(=O)(=O)N4CCCCC4C)cc3)[nH]n2)c(O)c1` (stereo not given), the result was inactive.

With `COc1ccccc1-c1cccc(Nc2c(Nc3ccc(Cl)cc3)c(=O)c2=O)c1`, the outcome was inactive.

For the molecule `O=C(Nc1cccnc1)c1cc(-c2cc(Cl)ccc2O)n[nH]1`, the result was inactive.

Regarding `Cc1ccc(NC(=O)c2ccc(CN3CCCN(CC4CCCCC4)CC3)cc2)cc1C`, the outcome was inactive.

`Cc1cc(N2CCN(C(=O)OC(C)(C)C)CC2)ccc1N`: the result was inactive.

As for `O=C1CSc2ccc(CNC3CCN(CCc4c(F)cnc5ccc(F)cc45)CC3)nc2N1`, the result was inactive.

Take `CCN(CC)CCOc1c(Cl)cc(Cl)cc1CNCCCNc1cc(=O)c2ccccc2[nH]1`: the outcome was inactive.

With `Cc1cc(NC(=O)NCCN2CCC(NS(=O)(=O)c3ccc(Br)cc3)C2)c2ccccc2n1` (stereo not given), the result was inactive.

Take `Cc1cc(N[C@@H](Cc2ccccc2)C(=O)Nc2ccccc2)nc(NCCc2cccnc2)n1`: the outcome was inactive.

Consider `COc1ccc(C2CCN(CCCNC(=O)c3ccc(NC(=O)c4ccc(Cl)cc4)cc3)CC2)c(OC)c1`, for which the outcome was inactive.

With `COc1ccccc1CCNc1nc(C)cc(N[C@@H](Cc2ccccc2)C(=O)NCCCOC(C)C)n1`, the outcome was inactive.

For the molecule `Cc1ccccc1C(O)CNc1ccnc(Nc2cccc(C#N)c2)n1` (stereo not given), the result was inactive.

Take `COc1cc2nc(Nc3ccc(C)cc3)nc(Nc3ccc(C)cc3)c2cc1OC`: the outcome was inactive.

In the case of `CC(CCCCC(=O)Nc1ccc(CC(C)NCCc2cccc(Cl)c2)cc1)NCCc1cccc(Cl)c1` (stereo not given), the outcome was inactive.

For `CCc1cn2c3c(cc(C(=O)N[C@@H](Cc4ccccc4)[C@H](O)CN[C@@H](C)CC)cc13)N(C)S(=O)(=O)CC2`, the result was inactive.

Regarding `CCOc1ccc(NC(=O)c2ccc(CN3CCCN(Cc4cccc(O)c4)CC3)cc2)cc1`, the outcome was inactive.

`Cc1cccc2[nH]c(-c3ccc(-c4ccc(CN5CCC(C(N)=O)CC5)cc4)s3)nc12`: the result was inactive.

With `CN(Cc1cc(C(F)(F)F)cc(C(F)(F)F)c1)C(=O)C(Cc1ccc(F)cc1)C1CCCNC1` (stereo not given), the outcome was inactive.

As to `Cc1cccc2[nH]c(-c3cccc(-c4cccc(NC(=O)c5ccncc5)c4)c3)nc12`, the result was inactive.

In the case of `Oc1c(Cl)cc(-c2ccccc2)cc1CNC1CCCCC1`, the result was inactive.

In the case of `NC(N)=Nc1nc(-c2cccc(NC(=O)NCc3ccc(OC(F)(F)F)cc3)c2)cs1`, the result was inactive.

As for `C=CCc1cccc(CN2CCC(c3cc(=O)[nH]c(-c4ccccn4)n3)CC2)c1O`, the outcome was inactive.

Regarding `O=C(NCc1cccc(Cl)c1)c1ccc(CNC2CCN(Cc3ccccc3)CC2)cc1`, the outcome was inactive.

`CS(=O)(=O)N(c1ccc(F)cc1)c1cc(C(=O)N[C@@H](Cc2ccccc2)[C@H](O)CNCc2cccc(C(F)(F)F)c2)cc(N2CCCC2=O)c1`: the result was inactive.

Consider `Cc1ccc(S(=O)(=O)c2nc(S(=O)(=O)c3ccccc3)sc2NCC2CCCO2)cc1` (stereo not given), for which the result was inactive.
